Laboratory results from PubChem BioAssay (EPA / NIEHS).
Activity calls are given as the source filed them. How the source made its calls: active means hit-call score of the fitted dose curve at least 0.9, where 1 is the maximum; inactive means score below 0.9.

Columns and labels:
[1] = ATG_GLI_CIS: Attagene CIS-FACTORIAL HepG2 Assay for human Zinc Finger Protein GLI1 (AID 2282945); conditions: HepG2, Attagene cis-factorial reporter mRNA, GLI element; actives raise or lower the signal
How it was run: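 Transiently transfected HepG2 cells report endogenous transcription factor activity via cis-element-driven reporter units. After 24 h compound exposure, reporter mRNA was measured by RT-PCR with capillary electrophoresis; bidirectional fitting against DMSO baseline.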

[2] = target: Bile acid receptor (Homo sapiens) (UniProt Q96RI1); assay: ATG_IR1_CIS: Attagene CIS-FACTORIAL HepG2 Assay for human Nuclear Receptor Subfamily 1 Group H Member 4 (NR1H4), IR1 submotif (AID 2282946); conditions: IR1 reporter transcription, actives raise or lower the signal
How it was run: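 Fluorescence of capillary-separated, HpaI-digested RT-PCR reporter products gave IR1-element mRNA induction in HepG2 cells 24 h after dosing. Endogenous transcription factors drove the cis-regulated reporters; activity was fitted bidirectionally against DMSO.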

[3] = ATG_GRE_CIS: Attagene CIS-FACTORIAL HepG2 Assay for human Glucocorticoid Response Elements (GRE) (AID 2282947); conditions: HepG2 GRE cis-reporter, Attagene multiplex mRNA; actives raise or lower the signal
How it was run: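 Fluorescence intensity of reporter-specific cDNA fragments, separated by capillary electrophoresis, provides the signal. Constructs carry cis-regulating promoters in transiently transfected HepG2 liver cells; 24 h incubation; fitting is bidirectional against DMSO.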

[4] = ATG_ISRE_CIS: Attagene CIS-FACTORIAL HepG2 Assay for human Interferon Regulatory Factor 1 (IRF1) binding to an Interferon-Stimulated Response Element (ISRE) (AID 2282948); conditions: HepG2 ISRE cis-reporter (Attagene), mRNA transcription readout; actives raise or lower the signal
How it was run: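 Uses HepG2 liver cells transfected with cis-regulated reporters and measures mRNA 24 h post-dosing through RT-PCR, primer-extension labelling and capillary electrophoresis, with DMSO as negative control.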

[5] = ATG_M_32_CIS: Attagene CIS-FACTORIAL HepG2 Assay for M32 Transcription Factor (Internal Marker) (AID 2282949); conditions: HepG2 Attagene cis-factorial M32 reporter, mRNA; actives raise or lower the signal;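 further: background control marker of the multiplexed CIS panel rather than a real target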
How it was run: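 HepG2 human liver cells transiently transfected with cis-promoter-driven multiple reporter transcription units, dosed 24 h. Reporter mRNA quantified by RT-PCR, FAM-labelled primer extension, HpaI digest and capillary electrophoresis; bidirectional fit versus DMSO baseline.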

[6] = ATG_M_06_CIS: Attagene CIS-FACTORIAL HepG2 Assay for M06 Transcription Factor (Internal Marker) (AID 2282950); conditions: HepG2 Attagene CIS-FACTORIAL M06 internal marker reporter; actives raise or lower the signal
How it was run: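 Serves as a background control readout. Transfected HepG2 exposed to compounds for 24 h, then reporter transcripts quantified by fluorescent RT-PCR and capillary electrophoresis. Both directions fitted against DMSO baseline.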

[7] = target: Hypoxia-inducible factor 1-alpha (Homo sapiens) (UniProt Q16665); assay: ATG_HIF1a_CIS: Attagene CIS-FACTORIAL HepG2 Assay for human Hypoxia Inducible Factor 1 (HIF1A) (AID 2282951); conditions: HepG2 Attagene cis-factorial HIF1a reporter transcription; actives raise or lower the signal
How it was run: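 HepG2 cells transiently transfected with multiple cis-regulated reporter transcription units measure endogenous transcription factor activity. After 24 h exposure, reporter mRNA is quantified by RT-PCR with 6-FAM labelling, HpaI digestion and capillary electrophoresis. Bidirectional fitting against DMSO.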

[8] = target: Hepatocyte nuclear factor 6 (Homo sapiens) (UniProt Q9UBC0); assay: ATG_HNF6_CIS: Attagene CIS-FACTORIAL HepG2 Assay for human Hepatocyte Nuclear Factor 6 (HNF6) (AID 2282952); conditions: HepG2 Attagene cis-factorial HNF6 reporter transcription; actives raise or lower the signal
How it was run: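 Endogenous factor activity read in transiently transfected HepG2 via promoter-regulated reporter transcripts. RNA harvested 24 h post-dosing, reverse-transcribed, PCR-amplified, FAM-labelled, HpaI-digested and resolved by capillary electrophoresis; fitted in both directions against DMSO.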

[9] = target: Heat shock factor protein 1 (Homo sapiens) (UniProt Q00613); assay: ATG_HSE_CIS: Attagene CIS-FACTORIAL HepG2 Assay for human Heat Shock Transcription Factor 1 (HSE) (AID 2282953); conditions: HepG2 HSE cis-reporter, Attagene RNA transcription; actives raise or lower the signal
How it was run: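 Endogenous transcription factor activity in transiently transfected HepG2, read as reporter mRNA by RT-PCR with fluorescent capillary electrophoresis after 24 h. Gain or loss of signal fitted versus DMSO baseline.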

[10] = ATG_MRE_CIS: Attagene CIS-FACTORIAL HepG2 Assay for human Metal Responsive Element (MRE) (AID 2282954); conditions: HepG2 MRE cis-reporter transcription, Attagene multiplex; actives raise or lower the signal
How it was run: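 Measured here is mRNA induction from an MRE cis-element reporter in HepG2 after 24 h, quantified by fluorescence of labelled RT-PCR products on capillary electrophoresis; gain- and loss-of-signal fits use DMSO as baseline.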

[11] = ATG_PBREM_CIS: Attagene CIS-FACTORIAL HepG2 Assay for human Phenobarbital-responsive Enhancer Module (PBREM) (AID 2282955); conditions: HepG2 PBREM cis-reporter, Attagene multiplexed transcription; actives raise or lower the signal
How it was run: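 HepG2 cells transiently transfected with multiple cis-regulated reporter units measure endogenous transcription factor activity; 24 h compound exposure. Reporter mRNA quantified by RT-PCR, fluorescent labelling, HpaI digestion and capillary electrophoresis; bidirectional fit versus DMSO.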

[12] = target: Paired box protein Pax-6 (Homo sapiens) (UniProt P26367); assay: ATG_Pax6_CIS: Attagene CIS-FACTORIAL HepG2 Assay for human Paired Box 6 (PAX6) (AID 2282956); conditions: HepG2 CIS-FACTORIAL PAX6 reporter transcription, RNA readout; actives raise or lower the signal
How it was run: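 DMSO-referenced bidirectional fits of reporter mRNA fluorescence; HepG2 with transient cis-promoter MRTUs, 24 h post-dose, RT-PCR plus capillary electrophoresis detection.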

[13] = ATG_PXRE_CIS: Attagene CIS-FACTORIAL HepG2 Assay for human Pregnane X Receptor Element (PXRE) (AID 2282957); conditions: HepG2 Attagene CIS-FACTORIAL PXRE reporter, mRNA; actives raise or lower the signal
How it was run: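 Reporter transcripts under endogenous PXR-responsive cis-regulation quantified from total RNA of transfected HepG2 cells 24 h post-dosing, via RT-PCR with fluorescent primer extension and capillary electrophoresis. Gain or loss of signal fitted against DMSO baseline.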

[14] = ATG_PPRE_CIS: Attagene CIS-FACTORIAL HepG2 Assay for human Peroxisome Proliferator-activated Response Element (PPRE) (AID 2282958); conditions: HepG2 PPRE cis-element reporter, Attagene transcription factor profiling; actives raise or lower the signal
How it was run: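 HepG2 cells are transiently transfected with multiplexed cis-promoter reporter units to report endogenous PPAR activity. After 24 h dosing, reporter mRNA is read by RT-PCR and capillary electrophoresis. Fitting is bidirectional against DMSO.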

[15] = ATG_RORE_CIS: Attagene CIS-FACTORIAL HepG2 Assay for human RAR-related Orphan Receptor Element (RORE) (AID 2282959); conditions: HepG2 Attagene cis-factorial RORE reporter, mRNA; actives raise or lower the signal
How it was run: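 HepG2 cells carrying transiently transfected cis-regulated reporter units; RORE-driven reporter mRNA quantified 24 h post-dosing by RT-PCR, 6-FAM primer extension, HpaI digestion and capillary electrophoresis. Bidirectional fit versus DMSO.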

[16] = ATG_Sox_CIS: Attagene CIS-FACTORIAL HepG2 Assay for human SRY-box transcription factor (SOX) (AID 2282960); conditions: HepG2 Attagene cis-factorial SOX reporter, mRNA; actives raise or lower the signal
How it was run: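 HepG2 cells transiently transfected with multiple cis-regulated reporter units, then dosed for 24 h. Reporter mRNA quantified by RT-PCR, fluorescent labelling, HpaI digestion and capillary electrophoresis; bidirectional fit versus DMSO.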

[17] = target: Transcription factor Sp1 (Homo sapiens) (UniProt P08047); assay: ATG_Sp1_CIS: Attagene CIS-FACTORIAL HepG2 Assay for human Specificity Protein 1 (Sp1) (AID 2282961); conditions: HepG2 Sp1 cis-reporter transcription, actives raise or lower the signal
How it was run: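 HepG2 cells transiently transfected with multiplexed cis-regulated reporter constructs, chemical exposure 24 h. Reporter mRNA quantified by RT-PCR with capillary electrophoresis; bidirectional fit relative to DMSO.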

[18] = ATG_SREBP_CIS: Attagene CIS-FACTORIAL HepG2 Assay for human Sterol Regulatory Element Binding (SREBP) (AID 2282962); conditions: HepG2 Attagene cis-factorial SREBP reporter, mRNA; actives raise or lower the signal
How it was run: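 In this cis-format assay, HepG2 liver cells express reporters controlled by promoter elements responsive to native transcription factors. Exposure lasts 24 h; reporter mRNA fluorescence from capillary electrophoresis gives the signal, fitted bidirectionally against DMSO.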

[19] = target: Signal transducer and activator of transcription 3 (Homo sapiens) (UniProt P40763); assay: ATG_STAT3_CIS: Attagene CIS-FACTORIAL HepG2 Assay for human Signal Transducer and Activator of Transcription 3 (STAT3) (AID 2282963); conditions: HepG2, Attagene cis-factorial STAT3 reporter transcription; actives raise or lower the signal
How it was run: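 Fluorescence intensity of 6-FAM-labelled reporter fragments, separated by capillary electrophoresis after RT-PCR, gave the signal. Cells were HepG2 transfected with cis-element reporter units and treated 24 h; fitting was bidirectional relative to DMSO.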

[20] = ATG_TA_CIS: Attagene CIS-FACTORIAL HepG2 Assay for human TA Basal Promoter (AID 2282964); conditions: HepG2 Attagene CIS-factorial TA basal promoter reporter; actives raise or lower the signal
How it was run: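 Background-control readout: TA basal promoter reporter mRNA, fitted in both directions relative to DMSO. Measured by RT-PCR and capillary electrophoresis 24 hours after treating HepG2 human liver cells transiently carrying multiplexed cis-regulated reporter constructs.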

Measured: AC50

Chain of Bile acid receptor (Homo sapiens) (Q96RI1 whole entry, looked up): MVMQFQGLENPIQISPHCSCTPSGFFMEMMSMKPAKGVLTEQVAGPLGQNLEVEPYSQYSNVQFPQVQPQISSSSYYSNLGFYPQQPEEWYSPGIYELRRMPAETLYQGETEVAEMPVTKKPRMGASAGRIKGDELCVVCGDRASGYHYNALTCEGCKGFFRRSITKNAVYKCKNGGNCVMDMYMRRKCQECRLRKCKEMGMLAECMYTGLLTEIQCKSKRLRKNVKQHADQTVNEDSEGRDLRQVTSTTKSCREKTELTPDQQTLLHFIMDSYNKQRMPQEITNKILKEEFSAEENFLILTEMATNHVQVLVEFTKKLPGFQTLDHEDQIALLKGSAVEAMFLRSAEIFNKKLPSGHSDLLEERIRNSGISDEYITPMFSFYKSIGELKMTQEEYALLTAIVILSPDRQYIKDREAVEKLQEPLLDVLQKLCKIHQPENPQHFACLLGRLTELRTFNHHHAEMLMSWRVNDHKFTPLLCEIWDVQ
Chain of Signal transducer and activator of transcription 3 (Homo sapiens) (P40763 whole entry, looked up, the tested form may be a part): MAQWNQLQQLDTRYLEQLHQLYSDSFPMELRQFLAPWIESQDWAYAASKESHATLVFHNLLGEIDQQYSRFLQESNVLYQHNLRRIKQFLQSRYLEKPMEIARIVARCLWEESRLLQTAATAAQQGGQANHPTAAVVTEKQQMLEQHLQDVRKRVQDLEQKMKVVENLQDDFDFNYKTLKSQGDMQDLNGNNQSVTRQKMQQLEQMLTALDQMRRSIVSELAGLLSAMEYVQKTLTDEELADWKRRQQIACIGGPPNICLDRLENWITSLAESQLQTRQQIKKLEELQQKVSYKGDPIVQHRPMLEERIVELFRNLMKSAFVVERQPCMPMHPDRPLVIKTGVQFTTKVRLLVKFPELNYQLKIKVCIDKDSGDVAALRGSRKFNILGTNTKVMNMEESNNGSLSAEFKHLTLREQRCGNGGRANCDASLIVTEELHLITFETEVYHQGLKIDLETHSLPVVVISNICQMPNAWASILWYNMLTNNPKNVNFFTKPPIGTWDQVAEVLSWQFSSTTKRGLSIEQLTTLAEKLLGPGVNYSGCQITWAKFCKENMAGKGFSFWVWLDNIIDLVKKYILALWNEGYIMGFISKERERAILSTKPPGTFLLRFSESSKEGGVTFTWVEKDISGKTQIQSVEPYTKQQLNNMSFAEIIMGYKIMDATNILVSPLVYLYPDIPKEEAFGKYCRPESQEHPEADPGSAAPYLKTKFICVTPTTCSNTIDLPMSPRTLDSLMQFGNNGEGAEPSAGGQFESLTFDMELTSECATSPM
Chain of Heat shock factor protein 1 (Homo sapiens) (Q00613 whole entry, looked up): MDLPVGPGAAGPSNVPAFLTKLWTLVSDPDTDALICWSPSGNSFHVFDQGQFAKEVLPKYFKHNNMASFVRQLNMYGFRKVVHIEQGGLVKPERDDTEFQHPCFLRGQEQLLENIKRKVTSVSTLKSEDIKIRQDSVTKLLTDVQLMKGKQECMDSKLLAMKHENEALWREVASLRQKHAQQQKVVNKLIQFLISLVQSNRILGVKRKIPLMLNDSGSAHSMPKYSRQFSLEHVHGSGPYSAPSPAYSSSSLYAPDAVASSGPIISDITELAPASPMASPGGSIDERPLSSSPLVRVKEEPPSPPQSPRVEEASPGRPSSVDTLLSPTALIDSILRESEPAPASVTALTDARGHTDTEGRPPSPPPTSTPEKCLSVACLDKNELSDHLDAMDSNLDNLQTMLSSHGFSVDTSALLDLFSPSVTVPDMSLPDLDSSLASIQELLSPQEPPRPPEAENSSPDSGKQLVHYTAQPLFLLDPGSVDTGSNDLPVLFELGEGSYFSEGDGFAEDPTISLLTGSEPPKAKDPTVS
Chain of Hepatocyte nuclear factor 6 (Homo sapiens) (Q9UBC0 whole entry, looked up): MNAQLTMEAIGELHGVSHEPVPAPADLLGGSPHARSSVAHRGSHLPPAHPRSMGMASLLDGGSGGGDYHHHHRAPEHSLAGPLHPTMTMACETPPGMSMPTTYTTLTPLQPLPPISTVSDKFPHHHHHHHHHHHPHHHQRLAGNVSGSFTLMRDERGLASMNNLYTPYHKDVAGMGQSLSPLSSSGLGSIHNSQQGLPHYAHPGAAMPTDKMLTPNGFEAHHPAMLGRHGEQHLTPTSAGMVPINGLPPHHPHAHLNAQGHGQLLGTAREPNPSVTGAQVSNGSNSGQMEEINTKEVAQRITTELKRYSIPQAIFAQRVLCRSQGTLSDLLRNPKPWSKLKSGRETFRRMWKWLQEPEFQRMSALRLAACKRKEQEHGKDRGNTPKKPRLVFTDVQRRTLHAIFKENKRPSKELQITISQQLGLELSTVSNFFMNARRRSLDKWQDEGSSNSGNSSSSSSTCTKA
Chain of Paired box protein Pax-6 (Homo sapiens) (P26367 whole entry, looked up): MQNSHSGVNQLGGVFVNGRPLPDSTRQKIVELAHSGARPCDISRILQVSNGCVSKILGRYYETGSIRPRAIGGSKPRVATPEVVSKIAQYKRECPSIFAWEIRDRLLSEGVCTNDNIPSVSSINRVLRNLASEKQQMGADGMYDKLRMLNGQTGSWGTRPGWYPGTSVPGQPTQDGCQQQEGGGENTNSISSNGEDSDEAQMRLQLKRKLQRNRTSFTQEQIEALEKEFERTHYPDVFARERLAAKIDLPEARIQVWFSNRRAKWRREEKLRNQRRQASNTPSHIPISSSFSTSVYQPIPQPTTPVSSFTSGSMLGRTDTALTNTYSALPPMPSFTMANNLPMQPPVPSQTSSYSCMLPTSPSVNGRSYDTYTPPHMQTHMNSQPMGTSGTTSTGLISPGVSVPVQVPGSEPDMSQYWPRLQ
Chain of Transcription factor Sp1 (Homo sapiens) (P08047 whole entry, looked up): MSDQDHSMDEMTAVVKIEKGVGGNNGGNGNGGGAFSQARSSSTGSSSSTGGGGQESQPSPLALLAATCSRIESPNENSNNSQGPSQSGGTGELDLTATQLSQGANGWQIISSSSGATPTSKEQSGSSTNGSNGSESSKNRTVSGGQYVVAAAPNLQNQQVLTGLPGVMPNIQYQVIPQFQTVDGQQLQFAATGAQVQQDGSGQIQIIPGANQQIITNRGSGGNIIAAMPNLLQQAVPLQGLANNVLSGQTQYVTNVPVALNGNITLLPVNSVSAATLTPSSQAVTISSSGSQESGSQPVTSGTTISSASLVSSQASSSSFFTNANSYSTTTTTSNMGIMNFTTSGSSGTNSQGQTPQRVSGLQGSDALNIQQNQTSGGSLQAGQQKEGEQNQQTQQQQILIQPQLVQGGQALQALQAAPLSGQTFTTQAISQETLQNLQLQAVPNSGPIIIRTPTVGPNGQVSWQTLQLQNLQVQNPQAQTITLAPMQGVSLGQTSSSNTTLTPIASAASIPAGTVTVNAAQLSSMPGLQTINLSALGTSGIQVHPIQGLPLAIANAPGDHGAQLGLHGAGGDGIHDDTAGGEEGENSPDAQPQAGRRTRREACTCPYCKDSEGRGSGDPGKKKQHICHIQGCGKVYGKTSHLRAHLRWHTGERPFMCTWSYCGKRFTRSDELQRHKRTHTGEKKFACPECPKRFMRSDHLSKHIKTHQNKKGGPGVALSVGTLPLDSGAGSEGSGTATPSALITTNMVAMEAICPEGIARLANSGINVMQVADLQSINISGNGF
Chain of Hypoxia-inducible factor 1-alpha (Homo sapiens) (Q16665 whole entry, looked up): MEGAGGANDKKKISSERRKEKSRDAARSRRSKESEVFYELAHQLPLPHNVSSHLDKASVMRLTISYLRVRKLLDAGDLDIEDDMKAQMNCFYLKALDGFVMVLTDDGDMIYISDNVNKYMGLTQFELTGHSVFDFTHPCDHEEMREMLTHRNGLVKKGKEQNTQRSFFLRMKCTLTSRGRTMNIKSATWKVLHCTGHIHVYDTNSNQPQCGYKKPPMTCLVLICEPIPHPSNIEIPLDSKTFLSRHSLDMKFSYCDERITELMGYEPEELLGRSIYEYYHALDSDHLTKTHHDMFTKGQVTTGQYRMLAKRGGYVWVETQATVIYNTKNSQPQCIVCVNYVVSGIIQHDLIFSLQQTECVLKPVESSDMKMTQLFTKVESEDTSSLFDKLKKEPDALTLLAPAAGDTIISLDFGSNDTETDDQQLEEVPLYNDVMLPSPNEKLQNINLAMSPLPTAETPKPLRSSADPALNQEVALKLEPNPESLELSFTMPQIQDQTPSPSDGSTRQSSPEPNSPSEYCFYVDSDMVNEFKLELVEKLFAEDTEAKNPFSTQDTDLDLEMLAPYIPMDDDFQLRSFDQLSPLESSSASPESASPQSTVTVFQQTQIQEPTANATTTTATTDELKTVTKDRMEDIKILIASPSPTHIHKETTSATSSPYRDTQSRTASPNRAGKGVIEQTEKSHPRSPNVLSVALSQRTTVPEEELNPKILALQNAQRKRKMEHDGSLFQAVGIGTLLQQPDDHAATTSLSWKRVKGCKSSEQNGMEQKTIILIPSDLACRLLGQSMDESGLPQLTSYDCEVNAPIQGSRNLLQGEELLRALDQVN

Cc1cc(=O)[nH]c(C(C)C)n1
inactive: all assays above

OCC(O)CC(F)(F)C(F)(F)C(F)(F)C(F)(F)F (configuration not stated)
inactive: all assays above

CC(C)OC=O
inactive: all assays above

CC1=CCC(=O)O1
active: [13] 26.7 µM
not listed: [15]
inactive: all other assays above

C=CC(=O)OCC(F)(F)C(F)(F)C(F)(F)COC(=O)C=C
active: [4] 35.9 µM | [10] 33.2 µM | [12] 50 µM | [16] 29.1 µM | [17] 26.4 µM
inactive: all other assays above

CN(C)C(C)(C)CO
inactive: all assays above

Cc1ccc(O)cn1
inactive: all assays above

CCOC(=O)C1CC(=O)C(=C(O)C2CC2)C(=O)C1 (configuration not stated)
active: [13] 77.3 µM
inactive: all other assays above

CCCC(=O)OCC(COC(=O)CCC)OC(=O)CCC
active: [4] 53 µM | [13] 0.0935 µM
inactive: all other assays above

C=C(C)C(=O)OCC(F)(F)C(F)(F)C(F)(F)C(F)F
not listed: [15]
inactive: all other assays above

CCCCCC/C=C/CCCCCCCC(=O)O
inactive: all assays above

CCCCCCCC/C=C\CCCCCCCC(=O)N(C)CC(=O)O
active: [13] 16 µM | [14] 3.73 µM | [18] 11.1 µM
not listed: [15]
inactive: all other assays above

OCC(O)CC(F)(F)C(F)(F)C(F)(F)C(F)(F)C(F)(F)C(F)(F)C(F)(F)C(F)(F)F (configuration not stated)
inactive: all assays above

CNS(=O)(=O)C(F)(F)C(F)(F)C(F)(F)C(F)(F)C(F)(F)C(F)(F)C(F)(F)C(F)(F)F
active: [7] 24.4 µM | [13] 10.4 µM
inactive: all other assays above
